This note sets out measurements from PubChem BioAssay (NCI).

This is part of a sample that, as a whole, favours compounds with a hit. Of some 83,000 tested, about 20% had one in any assay.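 Compound tested at a single concentration for 48 hours in 96-well plates; a percent growth value below 10 was scored as active.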 Unmarked numbers belong to inactive results. Calls of active or inactive are those of the source.

Among the test systems are DU-145 prostate; K-562 leukemia; MALME-3M melanoma; MDA-MB-231 breast; RXF 393 renal; SF-268 CNS; SF-295 CNS; SF-539 CNS; UACC-257 melanoma; M14 melanoma; HT29 colon; SNB-75 CNS; SNB-19 CNS; U251 CNS; PC-3 prostate; SK-MEL-5 melanoma; UACC-62 melanoma; LOX IMVI melanoma; SK-MEL-28 melanoma.
Holding throughout (assay): NCI-60 one-dose screen, 48 h (100 = growth as untreated, 0 = no growth, -100 = all killed)
Conditions in all cases: 10 µM unless noted

With `Cn1cc(-c2noc(-c3cn(C)c4ncccc34)n2)c2cc(Cl)ccc21`, the growth was 103% with DU-145 prostate; 87.4% in the assay with K-562 leukemia; 90.7% in the assay with MALME-3M melanoma; 70.4% in the assay with MDA-MB-231 breast; 121% in the assay with RXF 393 renal; 82.9% in the assay with SF-268 CNS. Besides, the growth in the assay on SF-295 CNS was 99.2%; with SF-539 CNS, 56.6%; in the assay on UACC-257 melanoma it was 103%; in the assay with M14 melanoma, 91.6%; in the assay with HT29 colon, 83.1%; in the assay on SNB-75 CNS, 101%. Also, the growth with SNB-19 CNS was 100%; in the assay with U251 CNS it was 95.6%; in the assay with PC-3 prostate, 89.3%; with SK-MEL-5 melanoma, 94.7%; in the assay with UACC-62 melanoma it was 93.1%; in the assay on LOX IMVI melanoma, 93.4%. In addition, in the assay on SK-MEL-28 melanoma, the growth is 93%.
As to `NNC(=O)c1ccc(C(=O)NN)cc1`, the growth in the assay with DU-145 prostate was 109%; with K-562 leukemia, 112%; in the assay on MALME-3M melanoma it was 98%; in the assay with MDA-MB-231 breast, 117%; with RXF 393 renal it was 111%; in the assay with SF-268 CNS it was 106%. The growth with SF-295 CNS was 106%; in the assay with SF-539 CNS, 115%; with UACC-257 melanoma, 94.6%; with M14 melanoma, 114%; in the assay with HT29 colon, 97.9%; in the assay with SNB-75 CNS, 113%. In addition, the growth was 103% with SNB-19 CNS; 93.2% in the assay on U251 CNS; 114% with PC-3 prostate; 108% in the assay on SK-MEL-5 melanoma; 97.6% in the assay with UACC-62 melanoma; 114% in the assay with SK-MEL-28 melanoma.
In the case of `CN(C)C(=S)Sc1ccc([N+](=O)[O-])cc1[N+](=O)[O-]`, the growth was 64.7% with DU-145 prostate; 8.13% (active) in the assay on K-562 leukemia; -4.06% (active) with MALME-3M melanoma; 44.3% in the assay on MDA-MB-231 breast; -61.1% (active) with RXF 393 renal; 52.8% in the assay on SF-268 CNS. Besides, the growth in the assay on SF-295 CNS was 90.3%; in the assay with SF-539 CNS, 52.1%; in the assay on UACC-257 melanoma, 41.4%; in the assay on M14 melanoma, 8.95% (active); with HT29 colon, -16.6% (active); in the assay on SNB-75 CNS it was 57.4%. Moreover, the growth was 83.2% with SNB-19 CNS; 6.55% (active) in the assay with U251 CNS; 28.1% with PC-3 prostate; 17.2% with SK-MEL-5 melanoma; 33.5% with UACC-62 melanoma; -4.79% (active) with LOX IMVI melanoma. For the same compound, the growth with SK-MEL-28 melanoma is 75.1%.
Turning to `Cc1cc(N2CCCCCC2)nc(N2CCN(CC(=O)Nc3ccc4c(ccn4Cc4ccccc4)c3)CC2)n1`, the growth in the assay with DU-145 prostate is 70.7%; with K-562 leukemia it was 12.1%; in the assay with MALME-3M melanoma it was 50.9%; in the assay on MDA-MB-231 breast, 54.6%; in the assay on RXF 393 renal, 6.02% (active); in the assay with SF-268 CNS it was 71.2%. Also, the growth in the assay with SF-295 CNS is 20.4%; with SF-539 CNS, 55.7%; in the assay with UACC-257 melanoma, 61.3%; in the assay on M14 melanoma it was 15.6%; in the assay on HT29 colon it was 6.45% (active); in the assay on SNB-75 CNS, 69.6%. For the same compound, the growth in the assay on SNB-19 CNS is 67.3%; in the assay on U251 CNS, 39.2%; in the assay with PC-3 prostate it was 29%; in the assay with SK-MEL-5 melanoma, 46.9%; with UACC-62 melanoma, 49.2%; in the assay on LOX IMVI melanoma, 44.1%. For the same compound, the growth with SK-MEL-28 melanoma is 51.8%.
For the compound `COc1ccc(-c2cc(-c3ccccc3)nc(SCCCCCC(=O)NO)n2)cc1`, the growth in the assay on DU-145 prostate was 61.2%; with K-562 leukemia, 26.4%; with MALME-3M melanoma, 21.5%; in the assay with MDA-MB-231 breast it was 59.2%; with RXF 393 renal, 39.2%; in the assay on SF-268 CNS it was 98.9%. For the same compound, the growth in the assay on SF-295 CNS is 60.4%; in the assay on SF-539 CNS it was 68.1%; in the assay with UACC-257 melanoma, 36.5%; in the assay on M14 melanoma, 52%; in the assay with HT29 colon, 23%; in the assay on SNB-75 CNS, 44.1%. Further, the growth was 70.5% in the assay on SNB-19 CNS; 56.4% in the assay with U251 CNS; 70.7% with PC-3 prostate; 33.2% in the assay with SK-MEL-5 melanoma; 26.2% in the assay on UACC-62 melanoma; 59.2% in the assay on LOX IMVI melanoma. Further, the growth in the assay on SK-MEL-28 melanoma was 49.3%.
`COc1cc2c(c(OC)c1)C1c3cc(OC)ccc3NC(=O)N1CC2` (stereo unspecified): the growth is 102% in the assay with DU-145 prostate; 30.8% in the assay on K-562 leukemia; 75.5% with MALME-3M melanoma; 66.5% in the assay with MDA-MB-231 breast; 98.2% with RXF 393 renal; 80.4% in the assay with SF-268 CNS. In addition, the growth is 74% in the assay on SF-295 CNS; 85.1% in the assay with SF-539 CNS; 90.8% in the assay with UACC-257 melanoma; 59.4% in the assay with M14 melanoma; 32.3% in the assay on HT29 colon; 83.2% in the assay with SNB-75 CNS. The growth is 87.5% in the assay on SNB-19 CNS; 74.9% with U251 CNS; 77.7% in the assay on PC-3 prostate; 82.2% in the assay on SK-MEL-5 melanoma; 66% in the assay on UACC-62 melanoma; 89.7% with LOX IMVI melanoma. Moreover, the growth with SK-MEL-28 melanoma is 88.9%.
For the compound `Fc1ccc(NC(=S)c2ccccc2)cc1`, the growth was 106% with DU-145 prostate; 105% with K-562 leukemia; 96.2% in the assay on MALME-3M melanoma; 102% in the assay on MDA-MB-231 breast; 109% in the assay on RXF 393 renal; 99% in the assay on SF-268 CNS. Also, the growth was 95.8% in the assay with SF-295 CNS; 97.6% with SF-539 CNS; 98.9% in the assay on UACC-257 melanoma; 100% with M14 melanoma; 109% with HT29 colon; 99.7% in the assay on SNB-75 CNS. Also, the growth in the assay with SNB-19 CNS is 100%; with U251 CNS, 98.5%; with PC-3 prostate it was 100%; in the assay on SK-MEL-5 melanoma, 101%; in the assay with UACC-62 melanoma, 88.9%; in the assay with LOX IMVI melanoma, 112%. In the assay with SK-MEL-28 melanoma, the growth is 102%.
In the case of `NC(=O)c1c(NC(=O)COC(=O)Cc2ccccc2F)sc2c1CCC2`, the growth is 104% with DU-145 prostate; 139% in the assay with K-562 leukemia; 109% with MALME-3M melanoma; 101% with MDA-MB-231 breast; 109% with RXF 393 renal; 99.6% with SF-268 CNS. Besides, the growth was 129% in the assay with SF-295 CNS; 94.9% in the assay on SF-539 CNS; 4.15% (active) in the assay with UACC-257 melanoma; 105% in the assay with M14 melanoma; 117% with HT29 colon; 106% with SNB-75 CNS. Further, the growth in the assay on SNB-19 CNS is 86.6%; in the assay with U251 CNS it was 101%; in the assay on PC-3 prostate, 100%; in the assay on SK-MEL-5 melanoma, 91.1%; in the assay with UACC-62 melanoma, 97%; with LOX IMVI melanoma, 110%. For the same compound, the growth with SK-MEL-28 melanoma was 97.2%.
